Results reported in PubChem BioAssay (EPA / NIEHS).
The source made the active and inactive calls. Rule for the calls: active = hit-call score of the fitted dose curve at least 0.9, where 1 is the maximum; inactive = score below 0.9.

Assay: ATG_FoxO_CIS: Attagene CIS-FACTORIAL HepG2 Assay for human Forkhead box O (FoxO) (AID 2282943)
Conditions: HepG2 Attagene cis-reporter, FoxO element, mRNA; actives raise or lower the signal
Experimental: ATG_CIS is a cell-based, multiplexed-readout assay that uses HepG2, a human liver cell line, with measurements taken at 24 hours after chemical dosing in a 24-well plate.ATG_FoxO_CIS is one of 52 assay component(s) measured or calculated from the ATG_CIS assay. It is designed to make measurements of mRNA induction, a form of inducible reporter, as detected with fluorescence intensity signals by Reverse transcription polymerase chain reaction (RT-PCR) and Capillary electrophoresis technology.Data from the assay component ATG_FoxO_CIS was analyzed into 1 assay endpoint. This assay endpoint, ATG_FoxO_CIS, was analyzed with bidirectional fitting relative to DMSO as the negative control and baseline of activity. Using a type of inducible reporter, measures of mRNA for gain or loss-of-signal activity can be used to understand the reporter gene at the transcription factor-level as they relate to the gene FOXO1 and FOXO3. Furthermore, this assay endpoint can be referred to as a primary readout, because this assay has produced multiple assay endpoints where this one serves a reporter gene function. To generalize the intended target to other relatable targets, this assay endpoint is annotated to the dna binding intended target family, where the subfamily is forkhead box protein.
Human liver HepG2 cells are transiently transfected with multiple reporter transcription units (MRTUs) in 6-well plates using FuGene 6 reagent (Roche; 3 ml FuGene/1 mg DNA). The MRTU constructs are regulated by a cis-regulating element (promoter). […] A major difference between the CIS and TRANS system is that in CIS activities of endogenous TFs are measured, whereas the TRANS assay evaluates changes in activities of exogenous, chimeric NR-Gal4 proteins. […] At the end of 24 hour incubation, total RNA was isolated using TriZol reagent (Invitrogen). The isolated RNA is then reverse-transcribed using oligo(dT) primer and Mo-MLV reverse transcriptase (Invitrogen) with DNAse I (Ambion) treatment for 30 min. The one-tenth of the produced cDNA was amplified by PCR using Taq DNA polymerase (Invitrogen) and two reporter sequence-specific primers. The PCR products were fluorescently labeled by primer extension with 6-arboxyfluorescein (6-FAM) 5'-labeled reporter sequence-specific primer (2 min at 95 C, 20 s at 68 C and 10 min at 72 C) and these products were digested with 5U of HpaI (New England Biolabs) for 2h at 37 C. The fragments were purified using Qiaquick PCR columns (Qiagen), analyzed on an ABI 3130xL genetic analyzer (Applied Biosystems) with peak positions identified by using a set of X-rhodamine (ROX)-labeled MapMarker1000 molecular weight standards (BioVentures). The raw capillary electrophoresis data was processed using Attagraph software (Attagene).
For O=C(O)COc1cc(Cl)c(Cl)cc1Cl, the outcome was “inactive”.
In the case of CCCCC(CC)C(=O)Cl (stereo not given), the outcome is reported as “inactive”.
For CCCCCCCCCCCCCl, the outcome was “inactive”.
For CC(c1ccc(O)cc1)c1ccc(O)cc1, the outcome was “inactive”.
In the case of CC(C)CP(=S)(S)CC(C)C, the outcome is reported as “inactive”.
In the case of c1ccc2c(c1)Oc1ccccc1O2, the outcome is reported as “inactive”.
With O=C(O)COc1ccc(Cl)cc1 the outcome was “inactive”.
In the case of Nc1c(Oc2ccccc2)cc(O)c2c1C(=O)c1ccccc1C2=O, the outcome is reported as “inactive”.
In the case of COCC(=O)N(c1c(C)cccc1C)[C@H](C)C(=O)OC, the outcome is reported as “inactive”.
In the case of O=C(O)c1cc(I)cc(I)c1I, the outcome is reported as “inactive”.
In the case of OC(Cc1ccccc1Cl)(Cn1[nH]cnc1=S)C1(Cl)CC1 (stereo not given), the outcome is reported as “inactive”.
For OCC(c1ccc(Cl)cc1)c1ccc(Cl)cc1, the outcome was “inactive”.
In the case of O=[N+]([O-])c1c2ccccc2cc2ccccc12, the outcome is reported as “inactive”.
With Fc1cccc(Cl)c1CCl the outcome was “inactive”.
For Cl[C@H]1OCCO[C@@H]1Cl, the outcome was “inactive”.
For Cc1cc(C(C)(C)c2ccc(O)c(C)c2)ccc1O, the AC50 was 72.8 µM (active).
For Brc1c(Br)c(Br)c(Oc2c(Br)c(Br)c(Br)c(Br)c2Br)c(Br)c1Br, the outcome was “inactive”.
In the case of CC(C)(C)c1ccc(CCOc2ncnc3ccccc23)cc1, the outcome is reported as “inactive”.
With O=[N+]([O-])c1cccc2ccccc12 the outcome was “inactive”.
In the case of CCCCCCCCCCBr, the outcome is reported as “inactive”.
With CCOC(=O)c1ccccc1S(=O)(=O)NC(=O)Nc1nc(Cl)cc(OC)n1 the outcome was “inactive”.
For CCOP(=S)(OCC)Oc1ccc(Cl)cc1Cl, the outcome was “inactive”.
With [Cl][Sn]([c]1ccccc1)([c]1ccccc1)[c]1ccccc1 the AC50 was 0.308 µM (active).
With O=C1C[C@@H]2OCC=C3CN4CC[C@]56c7ccccc7N1[C@H]5[C@H]2[C@H]3C[C@H]46 the outcome was “inactive”.
In the case of O=NN1CCCCCC1, the outcome is reported as “inactive”.
For CCCCOC(C)=O, the outcome was “inactive”.
In the case of NC(=O)c1ccc(N)nc1, the outcome is reported as “inactive”.
In the case of CCCCCCCCCCCCBr, the outcome is reported as “inactive”.
In the case of Clc1cccc(Cl)c1, the outcome is reported as “inactive”.
With NC(=O)CCl the outcome was “inactive”.
For ClCc1ccccc1CCl, the outcome was “inactive”.
With Cc1cc(Cl)ccc1OCCCC(=O)O the outcome was “inactive”.
For Cc1cc(C(F)(C(F)(F)F)C(F)(F)F)ccc1NC(=O)c1cccc(I)c1C(=O)NC(C)(C)CS(C)(=O)=O, the outcome was “inactive”.
With ClCCCCl the outcome was “inactive”.
In the case of C=CC(=O)[O][Sn]([CH2]CCC)([CH2]CCC)[CH2]CCC, the outcome is reported as “inactive”.
For c1csc(-c2ccc(-c3cccs3)s2)c1, the outcome was “inactive”.
In the case of N#Cc1ccccc1N, the outcome is reported as “inactive”.
With C[C@]12CC[C@@H](O)C[C@@H]1CC[C@@H]1[C@@H]2CC[C@]2(C)C(=O)CC[C@@H]12 the outcome was “inactive”.
With COP(=S)(OC)Oc1cc(Cl)c(I)cc1Cl the AC50 was 41.8 µM (active).
In the case of C=CCOC(F)(C(F)(F)F)C(F)(F)F, the outcome is reported as “inactive”.
